Laboratory results reported in ChEMBL document CHEMBL1157539, “Thousands of chemical starting points for antimalarial lead identification” (Nature, 2010).

test system: Plasmodium falciparum; assay: GSK_TCMDC: Inhibition of Plasmodium falciparum Dd2 in whole red blood cells, using parasite LDH activity as an index of growth. Test compounds present at 2uM; type: functional

Row | Compound | Inhibition
1 | COc1ccc(NC(=O)[C@H](CC(C)C)Nc2cc(C)nc(NCc3ccccc3C)n2)cc1.O=C(O)C(F)(F)F | 78%
2 | COc1ccccc1C(C)NCC(=O)Nc1cccc(C(=O)Nc2cccc(C(F)(F)F)c2)c1 (stereo not given) | 39%
3 | CN1CCOc2ccc(Nc3nnc(-c4cccc(-c5cccnc5)c4)o3)cc2C1 | 100%
4 | Cc1cc2c(NC(=O)NC3CCN(Cc4ccc(Cl)c(Cl)c4)CC3)cccc2cn1.Cl | 41%
5 | O=C(N1CCN(c2ccc(C(F)(F)F)cc2[N+](=O)[O-])CC1)C(Cl)(Cl)Cl | 99%
6 | COc1ccc(OC)c2c1CC1NCC2c2c(OC)ccc(OC)c21.Cl (stereo not given) | 3%
7 | CCN(CC)/C(=N/C(=N)Nc1ccc(Cl)cc1)NCCCCCCCCN/C(=N\C(=N)Nc1ccc(Cl)cc1)N(CC)CC | 94%
8 | Cc1ccccc1CN1CCCN(Cc2ccc(C(=O)Nc3ccc(C(C)(C)C)cc3)cc2)CC1.O=C(O)C(F)(F)F | 5%
9 | O=C(Nc1ccc(-c2csc3nccn23)cc1)c1ccc(Cl)cc1 | 50%
10 | Cc1ccc(NC(=O)c2cc(Br)cc(N3CCC(N(C)C)CC3)c2)cc1F.O=C(O)C(F)(F)F | 80%
11 | COc1cc(Nc2nc(N)c3cc(OC)c(OC)cc3n2)cc(OC)c1.Cl | 100%
12 | Cc1cccc2nc(-c3ccc(-c4ccc(CN5CC(C)OC(C)C5)cc4)cc3)[nH]c12.O=C(O)C(F)(F)F (stereo not given) | 96%
13 | O=C(NCc1ccc(Cl)cc1)c1ccc(CN2CCCN(CC3CCCCC3)CC2)cc1.O=C(O)C(F)(F)F | 5%
14 | CCCNC(=O)c1cncc(-c2ccc(CNCCCc3ccccc3)cc2)c1.O=C(O)C(F)(F)F | 29%
15 | O=C(Nc1ccc([N+](=O)[O-])cc1)Nc1cc(OCC(F)(F)F)cc(OCC(F)(F)F)c1 | 100%
16 | CN1CCN(CCCN(Cc2csc(-c3ccc(CNCc4ccccc4)cc3)n2)S(=O)(=O)c2ccccc2Cl)CC1.O=C(O)C(F)(F)F | 81%
17 | O=C(CCc1c[nH]cn1)Nc1cccc(-c2ccc(-c3nc4ccccc4[nH]3)s2)c1 | 37%
18 | COc1ccc(C2C(C(=O)OC3CCCCC3)=C(C)NC3=C2C(=O)CCC3)cc1Br (stereo not given) | 94%

Row | Compound | Inhibition
19 | COc1ccc(CN(C)Cc2ccc(NC(=O)c3cccc4c(=O)c5cccc(C)c5[nH]c34)cc2)cc1OC | 22%
20 | CN1CCC(N(Cc2ccc(-c3cnc(NCc4ccccc4)nc3)cc2)S(=O)(=O)c2ccccc2)CC1.O=C(O)C(F)(F)F | 10%
21 | O=C(/C=C/c1ccc(Cl)c(Cl)c1)NCCCCCN1CCCC(CNC(=O)Nc2ccc(Oc3ccccc3)cc2)C1 (stereo not given) | 6%
22 | C=CCC(C(=O)Nc1ccnc2ccc(OC)cc12)C1CCN(CCCCCCC)CC1 (stereo not given) | 84%
23 | Cn1cccc1CCNCc1ccc(-c2cccc(-c3nc4cc(F)ccc4[nH]3)c2)cc1.O=C(O)C(F)(F)F | 43%
24 | O=C(NCCCCCN1CCC(c2c[nH]c3ccccc23)CC1)Nc1ccc(Cl)cc1Cl | 15%
25 | CC1CN(c2cnn(Cc3ccc(NC(=O)Nc4cccc(C(F)(F)F)c4)cc3)c(=O)c2Cl)CC(C)N1.O=C(O)C(F)(F)F (stereo not given) | 31%
26 | Cc1ccc(Nc2ccnc3ccc(C(F)(F)F)cc23)cc1O.O=C(O)C(F)(F)F | 69%
27 | O=C(NC1CCN(CCN2CCC(c3ccccc3C(F)(F)F)CC2)CC1)c1ccc(-c2ccc(Cl)cc2)cc1 | 68%
28 | Cc1cc(N[C@@H](Cc2ccccc2)C(=O)NCCOc2ccccc2)nc(NCCOc2ccccc2)n1.O=C(O)C(F)(F)F | 24%
29 | O=C(O)C(F)(F)F.c1cc(CN2CCN(c3ccncc3)CC2)cc(-c2cccc(-c3nc4ccccc4[nH]3)c2)c1 | 98%
30 | CCNCc1cccc(-c2ccc3ccnc(N)c3c2)c1 | 98%
31 | O=C(/C=C/c1ccc(Cl)c(Cl)c1)NCCCCCN1CCCC(c2c[nH]c3ccccc23)C1 (stereo not given) | 22%
32 | Cc1csc(NC(=O)c2cn(-c3ccccc3)nc2-c2cccs2)n1 | 12%
33 | Cl.Nc1nc(N)c2c(ccc3c2ccn3CCCC2CCCNC2)n1 (stereo not given) | 55%
34 | Cc1noc(C)c1-c1cccc(CNCc2cccc(-c3ccc(-c4nc5cc(C(F)(F)F)ccc5[nH]4)s3)c2)c1.O=C(O)C(F)(F)F | 95%
35 | CCOC(=O)c1ccc(NC(=O)NNC(=O)c2ccc(CCN3CCC(c4nc(COCC(F)(F)F)c(-c5ccc(F)cc5)o4)CC3)cc2)cc1 | 67%
